{"source": "the supplement of paper PMC9023506", "note": "Structures can show the parent of a compound that is named as a salt."}
{"test_system": "Danio rerio larvae (5 dpf)", "assay": "optomotor response to green moving lines, difference vs DMSO (percentage points (treated minus DMSO)); higher = more of the behaviour than the DMSO vehicle control", "settings": "10 µM; exposure time: 3 h pre-incubation + 3 h imaging", "protocol": "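5-dpf wild-type zebrafish larvae were imaged in 96-well plates. They were treated with 190 Tocris FDA-approved drugs at 10 µM (1 µl/ml DMSO) for 3 h before and 3 h during imaging at 28.5 °C, 48 larvae per drug. Automated image analysis gave % time moving and optomotor responses. Values are drug group mean minus DMSO vehicle mean (n=844), in percentage points, for 10 behaviours.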"}
{"smiles": "CN1C[C@H](C(=O)N[C@]2(C)O[C@@]3(O)[C@@H]4CCCN4C(=O)[C@H](Cc4ccccc4)N3C2=O)C[C@@H]2c3cccc4[nH]cc(c34)C[C@H]21", "note": "[Dihydroergotamine mesylate]", "optomotor response to green moving lines": 16.2}
{"smiles": "C=C1C[C@@H]2[C@H](CC[C@]3(C)C(=O)CC[C@@H]23)[C@@]2(C)C=CC(=O)C=C12", "note": "[Exemestane]", "optomotor response to green moving lines": 9.98}
{"smiles": "CCN(C)C(=O)Oc1cccc([C@H](C)N(C)C)c1", "note": "[Rivastigmine tartrate]", "optomotor response to green moving lines": -8.15}
{"smiles": "CC(C)C[C@H]1C(=O)N2CCC[C@H]2[C@]2(O)O[C@](NC(=O)[C@@H]3C=C4c5cccc6[nH]c(Br)c(c56)C[C@H]4N(C)C3)(C(C)C)C(=O)N12", "note": "[Bromocriptine mesylate]", "optomotor response to green moving lines": -20.3}
{"smiles": "COc1cc2c(cc1OC)C1CC(=O)C(CC(C)C)CN1CC2", "note": "(stereo unspecified) [Tetrabenazine]", "optomotor response to green moving lines": -9.74}
{"smiles": "N[C@@H]1C[C@H]1c1ccccc1", "note": "[Tranylcypromine hydrochloride]", "optomotor response to green moving lines": 0.888}
{"smiles": "CC[C@@H](C(N)=O)N1CCCC1=O", "note": "[Levetiracetam]", "optomotor response to green moving lines": 4.63}
{"smiles": "O=c1[nH]c2ccccc2n1C1CCN(CCCC(c2ccc(F)cc2)c2ccc(F)cc2)CC1", "note": "[Pimozide]", "optomotor response to green moving lines": -16.3}
{"smiles": "CC(O)(CS(=O)(=O)c1ccc(F)cc1)C(=O)Nc1ccc(C#N)c(C(F)(F)F)c1", "note": "(stereo unspecified) [Bicalutamide]", "optomotor response to green moving lines": 1.12}
{"smiles": "COc1ccc(C(CN(C)C)C2(O)CCCCC2)cc1", "note": "(stereo unspecified) [Venlafaxine hydrochloride]", "optomotor response to green moving lines": 1.84}
{"smiles": "C=CCN1C[C@H](C(=O)N(CCCN(C)C)C(=O)NCC)C[C@@H]2c3cccc4[nH]cc(c34)C[C@H]21", "note": "[Cabergoline]", "optomotor response to green moving lines": -10.2}
